Screening data (PubChem)
D2 PAM-1: human D2 receptor positive allosteric modulation | P14416 | DiscoveRx D2 beta-arrestin cells, luminescence, 90 min; 100% = 57 uM dopamine signal | potentiation, % (test concentration not listed) | 0.23% of 360,000 active; in the data active = potentiation above about 50%
Target sequence (P14416 whole entry, looked up): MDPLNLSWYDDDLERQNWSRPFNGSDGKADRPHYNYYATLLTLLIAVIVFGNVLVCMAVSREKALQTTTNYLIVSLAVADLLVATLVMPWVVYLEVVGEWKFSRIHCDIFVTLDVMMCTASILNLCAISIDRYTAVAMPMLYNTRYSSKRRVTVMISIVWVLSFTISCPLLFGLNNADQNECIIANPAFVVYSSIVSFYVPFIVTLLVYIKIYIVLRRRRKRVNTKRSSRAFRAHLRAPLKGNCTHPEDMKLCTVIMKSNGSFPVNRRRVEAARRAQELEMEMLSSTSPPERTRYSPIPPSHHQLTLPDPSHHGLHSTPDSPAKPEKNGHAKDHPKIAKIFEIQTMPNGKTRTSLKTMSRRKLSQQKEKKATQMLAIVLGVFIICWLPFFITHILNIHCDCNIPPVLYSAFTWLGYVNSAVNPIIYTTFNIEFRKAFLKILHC
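D2 cells co-treated with compound plus 50 nM dopamine (EC20) for 90 min at 37 deg C to detect potentiation. Beta-arrestin recruitment was read as enzyme-fragment luminescence after 1 h at ambient temperature. Full response was set by 57 uM dopamine.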
D2 ag-1: human D2 receptor agonism in beta-arrestin assay; P14416; activation, % (concentration not given with the values); DiscoveRx PathHunter D2 beta-arrestin, luminescence, 90 min; 100% = 57 uM dopamine signal; 0.084% of 360,000 active; in the data active = activation above about 40%
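Agonist mode: compounds alone added to overnight-plated D2 PathHunter cells for 90 min at 37 C, with 57 uM final dopamine (EC100) defining full response. Beta-arrestin recruitment detected by chemiluminescent reagent, read after 1 h at ambient temperature.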
D2 ag-2: agonists of human D2 dopamine receptor. HEK293 T-REx D2 cells, calcium flux agonist mode. 0.53% of 340,000 active. P14416. AID 485358. activation, % at 2 µM;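 active = activation over 3 SD above normal in the single-dose calcium agonist read, cut at about 30% in these data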; note: 0% is about no effect
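HEK293 Trex D2 cells, tetracycline-induced, o/n 30 C 5% CO2; no-wash Ca dye, RT 30–90 min; 10-cycle baseline, 23 nl cpd added, kinetic Ca read 180 s; agonist hits = positive Ca response.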
D2 antag: antagonists of human D2 dopamine receptor. P14416. HEK293 TREx D2 cells, calcium flux, dopamine EC80. inhibition, % at 10 µM. 2% of 340,000 active. AID 485344; in the data active = inhibition above about 30%; inactive = below that, where a call was filed; note: 0% is about no effect
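Tetracycline-induced HEK293 TREx cells expressing D2 receptor forced-coupled to calcium signalling, loaded with no-wash calcium dye. Compounds added and calcium flux read 180 s, then dopamine added at EC80 and read a further 180 s.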
D2 PAM-2: positively modulates the human D2 dopamine receptor allosterically | 0.34% of 340,000 active | HEK293 T-REx D2, calcium flux, EC20 dopamine potentiation | AID 485347 | potentiation, % at 10 µM | P14416;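 active = potentiation over 3 SD above the plate norm, cut at about 30% in these data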; note: 0% is about no effect
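Tetracycline-induced Hek293 Trex D2 cells, force-coupled to calcium, loaded with no-wash calcium dye. Compound added with 180 s kinetic read for agonism, then EC20 dopamine and a further 180 s read for potentiation.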
An asterisk follows results filed as active; u = inconclusive; x = no result given. Hits are enriched below; roughly 2.4% of the tested compounds scored in any of these assays.

SMILES	D2 PAM-1	D2 ag-1	D2 ag-2	D2 antag	D2 PAM-2
CCC1(c2ccc(F)cc2)NC(=O)N(CC(=O)c2ccc[nH]2)C1=O (configuration not stated)	-13	-3	1	30*	x
COc1ccc(CC(=O)NC(C)(C)CC(C)=O)cc1OC	0	-2	0	-11	5
CN1CCc2ccccc2Cc2[nH]c3ccccc3c2CC1	-31	-2	1	72*	-18
COc1cc(/C=N\NC(=O)c2ccc(C)nc2)ccc1OC(=O)c1ccco1	3	1	0	34*	-10
O=c1cc(-c2ccc(O)cc2)oc2ccc(O)cc12	11	-1	0	37*	-7
CCCc1nnc(NC(=O)COc2ccc3c(c2)OCO3)s1	4	0	-2	-1	-13
Cc1ccc(C(=O)N2CCOCC2)cc1S(=O)(=O)Nc1cccc(C)c1C	-2	-2	0	42*	-1
CCN(CC)CCNC(=O)c1[nH]c2ccccc2c1Sc1ccc(Cl)cc1	x	x	1	x	-12
NC(=O)c1c(NC(=O)c2ccccc2)sc2c1CCN(Cc1ccccc1)C2	-7	-1	44*	6	-7
Cc1ccc2c(c1)C1(C(=O)N2C)N2CC3(C)CN1CC(C)(C2)C3=O (configuration not stated)	-2	-2	1	-3	33*
Cc1cc(C)c(C)c(OCc2nc(-c3cccnc3)no2)c1	-31	-2	0	-7	33*
Cc1nc2nc(C)c(NS(=O)(=O)c3ccc(F)cc3)c(=O)n2[nH]1	x	x	x	x	-1
O=C(NCCCN1CCN(c2cccc(Cl)c2)CC1)C1(S(=O)(=O)c2ccc(Cl)cc2)CC1	-38	0	15	35*	-18
CCOc1ccc(N=C2NC(=O)C(CC(=O)Nc3ccccc3)S2)cc1 (configuration not stated)	1	-5	-1	-2	39*
NC(N)=NCCCC(NC(=O)c1ccccc1)C(=O)Nc1ccc2ccccc2c1 (configuration not stated)	-32	-3	1	54*	-16
CC(C)NC(=O)Cc1ccc(Br)cc1	6	-1	1	4	4
Cc1ccc(-c2c(C(=O)N/N=C/c3ccsc3)nnn2-c2nonc2N)cc1	-1	-4	19	35*	21
CCC(C)(C)NC(=O)CN(Cc1ccc2c(c1)OCO2)C(=O)CCC(=O)Nc1cc(C)ccn1	-8	-5	0	42*	13
O=C(Cn1ccc2cc(S(=O)(=O)N3CCCCC3)ccc21)NCc1ccccc1F	-1	-3	0	12	-6
CC(=O)c1sc(N/N=C\c2cccc(Br)c2)nc1C	92*	u	2	-19	7
CCCn1c(SCc2nc(-c3ccc(OC)c(OC)c3)no2)nnc1-c1ccccc1	x	x	3	x	10
COc1ccc(C2(C)C(C#N)C(=O)NC(=O)C2C#N)cc1 (configuration not stated)	-1	-3	x	x	x
COc1cccc(-c2csc(N3CCN(C(=S)Nc4cccc(C)c4)CC3)n2)c1	-15	-5	-1	86*	15
COc1cc(/C=N\NC(=O)c2ccc(C)nc2)ccc1OC(=O)c1ccc2c(c1)OCO2	-5	-6	-1	-19	x
Cc1cc(C)cc(NC(=O)C(=O)NCCCN2CCCC2=O)c1	-7	-3	4	12	-13
Cc1cc(NC(=O)COC(=O)C2CC(=O)N(c3ccc(Cl)cc3)C2)no1 (configuration not stated)	-5	-4	1	1	-13
Cc1cccc(C)c1OCC(O)CN1CCc2ccccc2C1 (configuration not stated)	-16	-6	x	x	x
CCN1CCCC1CNC(=O)c1cc(S(N)(=O)=O)ccc1OC (configuration not stated)	-33	-6	x	x	x
Cc1c(Cl)ccc2c(C(=O)O)cc(-c3ccccc3)nc12	-5	-5	-2	52*	-14
CSc1ncc(Cl)c(C(=O)Nc2cc(C(F)(F)F)ccc2Cl)n1	x	x	x	x	5
